# Hit rate of the full screen: of about 310,000 compounds, about 14,000 (4.5%) showed an effect of 50% or more. The effect is printed as a negative number. The entries come from a sample that favours strong results as a whole.
# Biological target: human ether-à-go-go-related gene (hERG) potassium channel (human, UniProt Q12809)
# Experiment: primary screen, population patch clamp on CHO cells stably expressing hERG; higher = less effect of the substance
# 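Note: peak tail current of the secondary pulse compared with the same well before compound.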
# Chain of human ether-à-go-go-related gene (hERG) potassium channel (Q12809 whole entry, looked up): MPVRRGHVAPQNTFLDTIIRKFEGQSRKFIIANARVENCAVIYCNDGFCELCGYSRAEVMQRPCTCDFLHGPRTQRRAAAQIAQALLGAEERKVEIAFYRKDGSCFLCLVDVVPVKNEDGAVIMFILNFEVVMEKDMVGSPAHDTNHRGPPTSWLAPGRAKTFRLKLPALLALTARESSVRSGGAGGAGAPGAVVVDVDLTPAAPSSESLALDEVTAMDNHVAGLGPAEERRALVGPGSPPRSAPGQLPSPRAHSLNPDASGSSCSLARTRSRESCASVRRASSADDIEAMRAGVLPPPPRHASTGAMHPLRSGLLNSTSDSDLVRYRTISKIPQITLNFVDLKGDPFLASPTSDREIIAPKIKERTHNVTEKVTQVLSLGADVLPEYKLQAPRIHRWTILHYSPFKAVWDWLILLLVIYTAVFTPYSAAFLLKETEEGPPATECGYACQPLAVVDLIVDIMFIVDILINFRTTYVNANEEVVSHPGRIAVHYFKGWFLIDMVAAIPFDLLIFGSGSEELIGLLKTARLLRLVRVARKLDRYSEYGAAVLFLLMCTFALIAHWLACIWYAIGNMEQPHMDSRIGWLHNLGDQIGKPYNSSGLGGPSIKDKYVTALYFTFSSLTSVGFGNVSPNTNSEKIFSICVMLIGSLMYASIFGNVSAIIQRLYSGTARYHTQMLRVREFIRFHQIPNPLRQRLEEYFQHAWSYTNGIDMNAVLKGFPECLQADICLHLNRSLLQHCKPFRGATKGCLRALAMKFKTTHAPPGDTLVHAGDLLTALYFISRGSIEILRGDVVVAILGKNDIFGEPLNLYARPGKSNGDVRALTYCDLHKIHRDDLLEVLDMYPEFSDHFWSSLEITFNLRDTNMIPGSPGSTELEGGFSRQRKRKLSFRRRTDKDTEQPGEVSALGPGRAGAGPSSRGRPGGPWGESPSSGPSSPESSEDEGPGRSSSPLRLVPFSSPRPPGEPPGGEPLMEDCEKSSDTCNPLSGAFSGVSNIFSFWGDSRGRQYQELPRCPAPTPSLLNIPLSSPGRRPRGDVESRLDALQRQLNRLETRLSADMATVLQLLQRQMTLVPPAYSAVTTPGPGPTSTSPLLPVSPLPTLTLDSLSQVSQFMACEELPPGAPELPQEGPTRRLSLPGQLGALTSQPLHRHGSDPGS
row,Structure (SMILES),"hERG current change (%, negative = inhibition) at 10uM [%]"
1,COc1ccccc1NC(=O)c1cc2c(CO)cnc(C)c2oc1=Nc1ccc(OC)c(OC)c1,13.3
2,COc1cccc(NC(=O)NCCN2CCCCC2)c1,-13.7
3,Cc1nc2scc(-c3cccs3)c2c(=O)n1CC(=O)O,5.83
4,CC(C)c1cc(C(=O)N2CCCC(CCC(=O)N3CCN(c4ccccn4)CC3)C2)no1 (stereo not drawn),-36.8
5,Cc1ccc(-n2cc(CN3CCN(Cc4nccn4C)CC3)c(-c3ccc(F)cc3)n2)cc1,-26.8
6,CCc1ccc(-c2cc(C(=O)NCc3ccco3)c3ccccc3n2)s1,-9.4
7,COc1ccc(OC)c(S(=O)(=O)N2CCCC(C(=O)NCCN3CCOCC3)C2)c1 (stereo not drawn),21.2
8,O=C(c1cn(-c2ccccc2)nc1-c1cccnc1)N1CCN(S(=O)(=O)c2ccccc2F)CC1,-70.5
9,CN(C)CCCNC(=O)/C(=C\C=C\c1ccccc1)NC(=O)c1ccc([N+](=O)[O-])cc1,-71.2
10,O=C(c1cc([N+](=O)[O-])ccc1N1CCCC1)N1CCCC1,-0.904
11,CCOC(=O)CN1CCC(c2ccccc2)CC1,-2.19
12,CC(=O)c1ccc(NC(=S)N(CCCN(C)C)Cc2ccccc2)cc1,-53.3
13,COc1cccc(NC(=O)Cn2c(CCC(=O)O)ccc2-c2cccs2)c1,12.4
14,O=C(NCc1ccccc1)C1=C[C@H](c2coc3ccccc3c2=O)C[C@H](OCCCCO)O1,-55.4
15,CCOC(=O)N1CCN(C(=O)C2CCCN(S(=O)(=O)c3cc(C)ccc3OC)C2)CC1 (stereo not drawn),-5.57
16,O=C(Nc1ccc2c(c1)OCO2)c1ccccc1SCC(=O)N1CCCC1,5.23
17,COc1cccc(CC(=O)NCC2(N3CCCCC3)CCCCC2)c1,25
18,CCc1cc(=O)oc2cc(C)cc(OC(C)C(=O)NCc3cccnc3)c12 (stereo not drawn),-32.9
19,Cn1c(C(=O)N2CCN(c3ccc(Cl)cc3)CC2)cc2c(=O)[nH]c3ccccc3c21,-114
20,CCNCc1cc(Br)c(OCC(=O)Nc2ccccc2)c(OC)c1.Cl,-19.8
21,Cc1ccc(NC(=O)NNC(=O)c2cc3ccccc3cc2O)c(C)c1,27.4
22,CCOC(=O)c1cccc(OCC(O)CNCCOc2ccccc2F)c1 (stereo not drawn),-63
23,COc1ccc(S(=O)(=O)NCc2ccccc2)cc1Br,6.25
24,COCCNC(=O)CCC1CCN(Cc2cccc(-c3ccc(C)o3)c2)CC1,-25.3

row,Structure (SMILES),"hERG current change (%, negative = inhibition) at 10uM [%]"
1,O=C(c1cc(S(=O)(=O)N2CCOCC2)ccc1F)N(CCc1ccccc1)Cc1ccccc1,-4.37
2,CCN(CC)S(=O)(=O)c1ccc2c(c1)c(=O)c(C(=O)NCCc1ccccc1)cn2C,-0.204
3,O=C(NCCCN1CCOCC1)c1ccc([N+](=O)[O-])cc1[N+](=O)[O-],10.5
4,O=S(=O)(c1ccc(Br)cc1)N1CCCN(Cc2cccc(F)c2)CC1,-17.9
5,CSc1ccc(C(=O)C2CCCN(Cc3cccc4nccnc34)C2)cc1 (stereo not drawn),-82.8
6,CCN1/C(=C/C=C/c2oc3ccc(-c4ccccc4)cc3[n+]2CC)Oc2ccc(-c3ccccc3)cc21.CCOS(=O)(=O)[O-],-2.14
7,N#CC1=C(N)Oc2n[nH]c(-c3ccccc3)c2C12C(=O)Nc1ccccc12 (stereo not drawn),17.4
8,Cc1cccc(-n2cnc3c(c2=O)c2nc4ccccc4nc2n3Cc2ccco2)c1,-63.7
9,Cl.O.O=C1Cc2ccccc2Sc2c(OCCN3CCCCC3)cccc21,-63.4
10,O=S(=O)(O)c1cnccc1Nc1cccc(C(F)(F)F)c1,5.95
11,Cc1ccc(S(=O)(=O)N(CC2CO2)c2ccccc2[N+](=O)[O-])cc1 (stereo not drawn),13.1
12,COc1ccc(S(=O)(=O)N2CCC(C(=O)NCCC(=O)NCc3cccc(OC)c3)CC2)cc1,-4.05
13,COc1ccc(-c2noc(CCC(=O)NCCN(C)Cc3ccccc3)n2)cc1,-30.5
14,O=[N+]([O-])c1cccnc1NCCc1ccccc1,-18.9
15,O=C(OCC(=O)N1CCN(C(=O)c2ccco2)CC1)c1ccccc1OCc1ccccc1,-43.3
16,CCn1c(SCc2ccccc2)nnc1C1CCN(S(=O)(=O)c2ccc(OC)cc2)CC1,-60.8
17,COc1ccc(N2C(=O)/C(=C/c3ccc(N(C)C)o3)C(=O)NC2=S)cc1,3.28
18,CC(C)(/C=N/O)N(O)C=C1C=CC(=O)C=C1,5.81
19,CCCN(CC(=O)Nc1ccccc1C)C(=O)COc1c(C)cccc1C,-4.72
20,CC(=O)Cn1nnc(-c2ccc(C(F)(F)F)cc2)n1,6.1
21,O=C(NCC(O)c1ccc([N+](=O)[O-])cc1)C(c1ccccc1)c1ccccc1 (stereo not drawn),-46.2
22,CC(C)(C)c1ccc(-c2noc(CCC(N)=O)n2)cc1,-11
23,O=[N+]([O-])c1ccc(Oc2cccc3cccnc23)c([N+](=O)[O-])c1,-52
24,CC(C)CCN1CCN(Cc2nc(-c3ccccc3)cs2)CC1CCO (stereo not drawn),-62.7

row,Structure (SMILES),"hERG current change (%, negative = inhibition) at 10uM [%]"
1,COc1ccccc1Nc1nc(NCC2CCCO2)c2ccccc2n1.Cl (stereo not drawn),-59.6
2,CC1=C(C(N)=O)C(c2ccccc2F)n2nc(CCCO)nc2N1 (stereo not drawn),20.3
3,COc1ccccc1N1C(=O)CC(N2CCN(c3ccc([N+](=O)[O-])cc3)CC2)C1=O (stereo not drawn),-68.6
4,O=C(CN1CCC(NC(=O)Nc2ccccc2)CC1)Nc1cccc([N+](=O)[O-])c1,-40.6
5,CCc1nnc(NC(=O)CSc2nnc(COc3ccccc3)n2Cc2ccccc2)s1,5.71
6,CC(=O)C[C@H]1c2ccccc2S(=O)(=O)N1c1ccccc1,23
7,CC1CN(C(=O)c2cccc(S(=O)(=O)N3CCN(c4ccc(F)cc4)CC3)c2)CC(C)O1 (stereo not drawn),-45.4
8,CCN1/C(=C/c2ccc3ccccc3[n+]2CCCS(=O)(=O)[O-])C=Cc2cc(C)ccc21,24.2
9,Cc1cc(C(=O)N2CCC(CO)(Cc3cccc(C(F)(F)F)c3)CC2)n[nH]1,-49.4
10,S=c1[nH]nc(-c2ccc3ccccc3n2)n1-c1ccc2c(c1)OCCO2,17.7
11,CN1CCN(C2Cc3cc(Cl)ccc3Sc3cc(F)ccc32)CC1.CS(=O)(=O)O (stereo not drawn),-38.2
12,O=C(c1ccc(COc2ccccc2Cl)o1)N1CCN(c2ccccc2)CC1,-24.1
13,Cc1ccc(Cl)cc1NC(=O)CC1NCCNC1=O (stereo not drawn),13.6
14,CCn1cc(C(=O)N2CCc3ccccc3C2)c(=O)c2cc(S(=O)(=O)N3CCCCC3)ccc21,-40.7
15,COc1ccc(NC(=O)c2ccc(-c3csc(C)n3)cc2)cc1,18.5
16,Cc1ccc(NC(=O)Cn2nc(C)c3ccccc3c2=O)c(C)c1,10.2
17,Cc1ccc(-c2nnc(Cc3ccc(Cl)cc3)o2)cc1,8.63
18,CCCS(=O)(=O)c1c(S(=O)(=O)CCC)c2cc(CC)ccn2c1C(=O)OC,-29.2
19,NC(=O)c1nsc(C(=O)N(c2ccc(F)cc2)C(C(=O)NC2CCCC2)c2ccncc2)c1N (stereo not drawn),-0.193
20,COc1ccc(Cn2c(CCC(=O)Nc3ccccc3OC)nc3cccnc32)cc1,-3.79
21,O=C(O)c1cccc(-n2c(-c3cnccn3)n[nH]c2=S)c1,20.4
22,CC(C)=NN1C(c2nonc2N)=NOC1(C)C,6.47
23,COc1ccc(C)cc1NC(=O)C(Sc1nnc(Nc2cc(C)ccc2OC)s1)c1ccccc1 (stereo not drawn),0.631
24,Cc1cc(NC(=O)CSc2[nH]c(=O)cc(C(F)(F)F)c2C#N)no1,-2.45

row,Structure (SMILES),"hERG current change (%, negative = inhibition) at 10uM [%]"
1,O=C(CN1C(=O)NC2(CCCCCC2)C1=O)N1CCN(c2ccccc2)CC1,-2.9
2,O=[N+]([O-])c1ccc(C(O)CNC(=S)Nc2ccccc2)cc1 (stereo not drawn),-11.6
3,O=C(/C=C/c1ccc(Cl)cc1)N1CCN(c2ccccn2)CC1,-32.3
4,CCCCNC(=O)c1cc2c(=O)n3cccc(C)c3nc2s1,7.96
5,COc1ccc(NC(=O)c2cccc(OC(F)F)c2)cc1Cl,-22.2
6,COc1ccc(C2C3=C(CC(C)(C)CC3=O)Oc3ncn(Cc4ccccc4)c(=N)c32)cc1 (stereo not drawn),-55.5
7,Cc1ccc(SCC(=O)N2CCC(C(N)=O)CC2)cc1,13.2
8,CCCCCCCCC[n+]1cccc2c3ccccc3ccc21.[Br-],-84.8
9,CCOC(=O)c1c(NC(=O)COC(=O)c2ccc([N+](=O)[O-])cc2)sc(C(=O)N(C)C)c1C,-8.65
10,CCOc1ccc(CN2CCC(C(=O)Nc3cccc(-c4ccn[nH]4)c3)CC2)cc1Cl,-62.3
11,COc1ccc(CNS(=O)(=O)c2c(C)[nH]c(C)c2C(=O)N2CCCC2)cc1,17.6
12,CCOC(=O)C1CCN(S(=O)(=O)c2ccc(C)c(C(=O)NC3CCCCC3)c2)CC1,-55.8
13,N#Cc1ccc(Oc2cccc3cccnc23)c([N+](=O)[O-])c1,-79.1
14,Cc1ccc(NC2c3ccccc3C(=O)N2c2cccnc2)cc1 (stereo not drawn),-21.5
15,CC1(c2nnc(-c3ccccc3)o2)CC(c2ccc([N+](=O)[O-])cc2)=NO1 (stereo not drawn),4.53
16,CS(=O)(=O)N(Cc1ccccc1)c1ccc(C(=O)NCCSCc2ccco2)cc1,-18
17,COC(=O)c1ccc(NC(=O)CSc2nn3c(=O)c(C)nnc3s2)cc1,7.44
18,CN1C[C@@H]2C[C@@H](c3cccn3-c3ccccn3)N3CCC[C@@]23C1=O,-43.6
19,Cc1ccc(C)c(/C=N/NC(=S)NC(C)C)c1,30.3
20,C[C@H](NC(=O)c1nc[nH]c1C(=O)N1CCN(C(=O)OC(C)(C)C)CC1)c1ccccc1,12.4
21,Cc1ccc(N(CCCCN2C(=O)c3ccccc3C2=O)C(=O)c2cccc([N+](=O)[O-])c2)cc1,-59.5

# From publication PMC4336329 (PLoS ONE, 2015)
